Compound activity (PubChem BioAssay)
PI5P4Ka inh – blocks human PI5P4K alpha kinase activity; P48426; max response, %; AID 652105; PI5P4Kalpha enzyme, ADP-Glo luminescence, 60 min; active compounds read low; 330,000 compounds, 1.2% hits; active = max response of -50% or lower; inconclusive = between -30% and -50%; inactive = -30% or higher; also: value at the top dose of about 77 µM; % is scaled to controls: 0 for no effect and ±100 for the full control effect
Target sequence (P48426 whole entry, looked up): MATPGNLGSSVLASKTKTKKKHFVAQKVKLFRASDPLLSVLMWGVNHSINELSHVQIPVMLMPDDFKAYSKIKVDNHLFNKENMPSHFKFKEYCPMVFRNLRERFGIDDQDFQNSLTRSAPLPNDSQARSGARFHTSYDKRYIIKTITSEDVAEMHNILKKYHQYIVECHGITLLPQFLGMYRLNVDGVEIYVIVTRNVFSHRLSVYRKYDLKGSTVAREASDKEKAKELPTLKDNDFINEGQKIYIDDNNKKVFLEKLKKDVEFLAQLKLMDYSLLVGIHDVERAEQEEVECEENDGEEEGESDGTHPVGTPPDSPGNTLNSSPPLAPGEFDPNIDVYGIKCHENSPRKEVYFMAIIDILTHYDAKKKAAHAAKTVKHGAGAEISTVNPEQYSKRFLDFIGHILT
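Controls without substrate or without enzyme flank wells where PI5P4Kalpha converts substrate using 5 microM ATP (final). Incubation lasts 60 minutes at room temperature; ADP formed is read by ADP-Glo luminescence.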
JMJD2A Tudor inh – inhibitors of human JMJD2A Tudor domain. 390,000 compounds, 4.4% hits. AlphaScreen JMJD2A-Tudor / H3K4me3 peptide binding. Potency, µM (highest dose often 114 µM), for inactives: at the highest dose activity change, negative = inhibition, usual class: inhibitors; also: potency is read from the fitted curve at half-maximal effect; % is scaled to controls: 0 for no effect and ±100 for the full control effect; nearly all actives have a fitted effect of over 50% in size
KAT2A inh – inhibitors of human GCN5L2 histone acetyltransferase; Q92830; GCN5L2 HAT assay, ThioGlo1 CoA-SH fluorescence; Potency, µM (top dose mostly 58.9 µM), for the others: at the highest dose activity change, negative = inhibition, hits mostly inhibitors; 390,000 compounds, 0.21% hits; also: potency is read from the fitted curve at half-maximal effect; % is scaled to controls: 0 for no effect and ±100 for the full control effect
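GCN5L2 (20nM final) in 50mM HEPES, 0.1mM EDTA pH 7.5, 0.01% Tween-20 was preincubated 15 min at room temperature with compound, then given ThioGlo1 (50uM), H3(1-25) peptide (75uM) and acetyl-CoA (70uM); CoA-thiol fluorescence (Ex340/Em540) was read at 0 and 20 min.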
HP1b binding inh – inhibitors of HP1-beta chromodomain binding to methylated histone tails; P83916; 390,000 compounds, 0.56% hits; AlphaScreen HP1-beta / biotin-H3K9me3 peptide binding; Potency, µM (highest dose often 114 µM), inactives show at the highest dose activity change, negative = inhibition, hits mostly inhibitors; also: potency is read from the fitted curve at half-maximal effect; nearly all actives have a fitted effect of over 70% in size
Target sequence (P83916 whole entry, looked up): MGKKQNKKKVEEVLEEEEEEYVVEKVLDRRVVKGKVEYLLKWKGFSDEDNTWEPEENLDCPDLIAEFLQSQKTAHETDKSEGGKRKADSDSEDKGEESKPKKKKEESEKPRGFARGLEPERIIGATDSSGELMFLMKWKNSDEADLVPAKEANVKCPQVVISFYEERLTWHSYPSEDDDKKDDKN
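Compound inhibition of the preformed complex between 50 nM HP1-beta and 50 nM biotinylated H3K9me3 peptide was read by AlphaScreen. Buffer was PBS pH 7.4 with 0.01% Tween-20. Incubations ran 30 min at room temperature, with 10 ug/mL donor/acceptor beads.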
BAZ2B inh – BAZ2B (human) inhibition | Q9UIF8 | AlphaScreen BAZ2B-H3K14Ac peptide displacement | Potency, µM (highest dose often 114 µM), without a hit: at the highest dose activity change, negative = inhibition, hits mostly inhibitors | 360,000 compounds, 4.4% hits | AID 504333; also: potency is read from the fitted curve at half-maximal effect; % is scaled to controls: 0 for no effect and ±100 for the full control effect; nearly all actives have a fitted effect of over 60% in size
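Protein-peptide AlphaScreen: BAZ2B 50 nM, b-H3K14Ac 50 nM, 1x PBS pH 7.4 + 0.01% Tween-20. Preincubation 30 min RT; cpd 30 min RT (top 110 uM); beads 20 min RT, light-protected.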
PLK1 PBD block – PLK1 (human) polo-box domain binding inhibition. Plk1 PBD binding of FITC phosphopeptide, fluorescence polarization. AID 720504. 360,000 compounds, 2.8% hits. Potency, µM, for inactives: max response, negative = inhibition, usual class: inhibitors; also: potency is read from the fitted curve at half-maximal effect; series mostly up to about 57 µM; % is scaled to controls: 0 for no effect and ±100 for the full control effect; nearly all actives have a fitted effect of over 65% in size
Active calls of the source: *; ? = inconclusive; . = no result shown; [ ] = remark or other dose. Most compounds without a hit are left out; they make up all but 7% or so of the library. Unless noted, calls follow the shape of the dose curve; as a rule, active = well fitted curve in the direction sought with a large enough effect; inconclusive = small, poorly fitted or top-dose-only effect, or another doubt; inactive = no such curve, though single readings can be large; an effect the other way counts as inactive or inconclusive.

SMILES	PI5P4Ka inh	JMJD2A Tudor inh	KAT2A inh	HP1b binding inh	BAZ2B inh	PLK1 PBD block
Cc1[nH][nH]c(=O)c1C(c1ccc([N+](=O)[O-])cc1)c1c(C)[nH][nH]c1=O	5	-28%	?	17%	-9%	27µM*
CCOC(=O)c1c(NC(=O)C2C3C=CC(C3)C2C(=O)O)sc2c1CCCC2 (stereo not drawn)	-3	-19%	11%	35%	-29%	-14%
COc1ccc(N(CC(=O)N/N=C/c2ccc3c(c2)OCO3)S(=O)(=O)c2ccc(NC(C)=O)cc2)cc1	-21	?	-8%	?	1%	27µM*
CCOc1cc(/C=C2\C(=O)NN(c3ccccc3)C2=O)cc([N+](=O)[O-])c1O	-57*	50µM*	-8%	40µM*	?	17µM*
COc1cccc(CNC(=O)CCc2c(C)nc3c(c(C)nn3-c3ccc(C)c(C)c3)c2C)c1	.	-12%	-4%	11%	4%	.
CC(=O)Nc1ccc(Nc2nc3ccc(Cl)cc3n3cnnc23)cc1	.	8%	1%	30%	1%	.
CCOc1ccc(C2C(C(=O)c3ccco3)=C(O)C(=O)N2CCCn2ccnc2)cc1OC (stereo not drawn)	-9	-26%	-5%	19%	50µM*	-23%
COc1ccc(Nc2nc(-c3cccc(OC)c3O)nc3ccccc23)cc1	-2	?	-8%	-16%	40µM*	-4%
O=C1N=c2ccc(Br)cc2=C1c1sc(=S)n(NS(=O)(=O)c2ccccc2)c1O	-98*	50µM*	?	?	20µM*	24µM*
CC(=O)N1c2ccccc2CC1C(=O)N1CCN(c2cccc(Cl)c2)CC1 (stereo not drawn)	.	-3%	32%	31%	-13%	.
CC(=O)N1CCc2cc(Br)cc(S(=O)(=O)N3CCN(c4cccc(C(F)(F)F)c4)CC3)c21	.	-9%	2%	35%	1%	.
COc1ccc(CCNc2c([N+](=O)[O-])c(=O)oc3ccccc23)cc1OC	-2	3%	?	30%	-4%	3%
COc1ccc(NC(=O)CSc2nnc(-c3ccncc3)o2)c(OC)c1	1	-1%	-26%	51%	-5%	-1%
CC1=NN(c2ccccc2)C(=O)/C1=C/c1c(O)n(-c2ccc(F)c(Cl)c2)[nH]c1=O	?	50µM*	?	?	35µM*	27µM*
O=S1(=O)N=C(Oc2cccc(-c3ccccc3)c2)c2ccccc21	.	-13%	.	.	.	.
Cc1ccc(C)c(Cn2c(=O)c3c(nc4n3CCN4c3ccc(F)cc3)n(C)c2=O)c1	.	-6%	-2%	13%	-8%	.
CC1CCCC(C)N1C(=C(Cl)Cl)C(=C1SCCS1)[N+](=O)[O-] (stereo not drawn)	2	-19%[11.4 µM]	-13%	?	18µM*	-12%
c1ccc(-c2csc3ncn4nnnc4c23)cc1	-7	14µM*	-18%	?	0%	-12%
Cc1ccc(NC(=O)c2cccc(S(=O)(=O)N(C)C3CCCCC3)c2)nc1	-3	-1%	-4%	10%	-1%	-5%
CCOC(=O)C(Cc1ccc(NC(=O)/C(=C/c2ccc(OC(C)=O)cc2)NC(C)=O)cc1)N1C(=O)c2ccccc2C1=O (stereo not drawn)	-4	89µM*	-6%	-19%	5%	27µM*
COc1ccc(C(=S)N2CCOCC2)cc1OC(=O)c1ccccc1	-1	-35%	-15%	?	-38%	27µM*
COc1ccc(C(=O)CCS(=O)(=O)c2ccc(F)cc2)cc1OC	.	.	-25%	.	-10%	.
Cc1cccc(-n2cnc3c(sc4nc(N5CCOCC5)c5c(c43)CCCC5)c2=O)c1	1	-8%	-7%	20%	-10%	-5%
CC(=O)c1ccc(Sc2ccccc2N)c([N+](=O)[O-])c1	-1	?	-4%	-22%	?	-13%
O=c1nc2c(O)cccn2c2c1c(=O)[nH]c1ccccc12	-58*	22µM*	?	-13%	?	24µM*
SMILES	PI5P4Ka inh	JMJD2A Tudor inh	KAT2A inh	HP1b binding inh	BAZ2B inh	PLK1 PBD block
COc1ccc(N=CC2CCCCC2=O)c([N+](=O)[O-])c1 (stereo not drawn)	3	25µM*	.	45µM*	.	3%
CCN(CC)c1ccc(/C=N/NC(=S)NCc2ccccc2)c(O)c1	4	-26%	-13%	-9%	22µM*	-10%
Cc1ccc(NS(=O)(=O)c2cc3c(cc2N(C)C)CCC(=O)N3)cc1C	.	-35%	.	.	.	.
O=C(NCN1CCc2ccccc2C1)c1ccccc1	.	-16%	-5%	19%	9%	-8%
CCN(C(=O)CSc1nc2cc(C(=O)O)ccc2c(=O)n1-c1ccccc1F)C1CCS(=O)(=O)C1 (stereo not drawn)	-12	-10%	.	49%	.	1%
O=C(N=Nc1c(O)n(Cc2ccccc2)c2ccccc12)c1ccncc1	5	-26%	2%	13%	35µM*	-4%
CN(Cc1ccccc1)C(=O)COC(=O)c1ccc(Cl)cc1N	6	-5%	14%	3%	5%	-9%
COc1ccc(OC)c(CNC(=O)C2CCN(S(=O)(=O)c3ccc4[nH]c(=O)oc4c3)CC2)c1	.	-29%	3%	-2%	-14%	.
O=C(Nc1cnn(Cc2ccc(Cl)cc2)c1)c1ccc([N+](=O)[O-])cc1	9	?	-8%	5%	-9%[57.1 µM]	2%
Cn1c(CC(=O)NNC(=O)c2cncc(Br)c2)nc2ccccc21	-3	-2%	-14%	30%	.	4%
Fc1ccccc1/C=N/Nc1nn[nH]n1	-11	79µM*	-4%	29%	?	1%
O=C1/C(=C\c2cc(Br)cc(Br)c2O)SC(=S)N1Cc1ccccc1	?	28µM*	-1%	32µM*	10µM*	9.5µM*
CC(OC(=O)c1ccc(Cl)c([N+](=O)[O-])c1)C(=O)N1CCN(Cc2ccccc2)CC1 (stereo not drawn)	-3	-33%	-5%	4%	-11%	-2%
COc1ccc(-c2c3c([nH]c(=S)c2C#N)CCC3)cc1	-70*	45µM*	?	-16%	1%	7.5µM*
CC1CCc2[nH]c3ccc(C(=O)N(C)CC(=O)Nc4ccccc4Cl)cc3c2C1 (stereo not drawn)	6	?	-6%	-37%	?	-1%
COC(=O)c1ccc2c(c1)C(C)(C)C(/C=C/c1ccc(OC)c(OC)c1OC)=[N+]2C	-20	56µM*	-6%	-11%	?	?
Cc1cc(/C=C(\C#N)c2nnc(N3CCOCC3)n2-c2ccccc2)c(C)n1-c1ccccc1	.	.	-8%	.	50µM*	.
O=[N+]([O-])c1cc(/C=N/N/C(=N/c2ccccn2)c2ccccn2)ccc1O	-3	79µM*	1%	-7%	32µM*	?
COCCN(CCOC)S(=O)(=O)c1ccc(C(=O)Nc2nnc(C)o2)cc1	-1	28µM*	-3%	4%	14µM*	-20%
COc1cccc(N2CCN(CC(=O)Nc3nnc(-c4ccccc4)s3)CC2)c1	8	89µM*	-6%	-20%	?	-2%
COc1ccc2[nH]c(=O)c(CN(C(=O)c3cccnc3)c3cccc(C)c3)cc2c1	?	-19%[11.4 µM]	-2%	4%	-5%	24µM*
